In all, about 350,000 compounds went through this assay and about 6,000 (1.7%) were called active. Roughly 5% stayed inconclusive and do not appear here. Rule as the data show it: active = CPE inhibition above about 20% (passing the limit was not always enough); inconclusive = no clear call, values can overlap the other calls; tested in BHK-21 cells. Shown is part of a subset that was picked to be rich in actives.
Assay: protection of cells from dengue 2 killing – plate reader, single concentration, primary screen (AID 651640);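 also: 0% = median of neutral control wells and 100% = median of positive control wells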
Conditions: DENV2-infected cells, cytopathic effect rescue, at 9.99 µM, stronger effect = higher value

Q: Which CPE inhibition does the source give for `CCCN1[C@H](C(=O)N2CCCCC2)[C@@H](CO)[C@@H]2Cn3c(ccc(-c4ccccc4F)c3=O)[C@@H]21` here?
A: Its CPE inhibition is 0.279% (inactive).

Q: For `C[C@H]1CN([C@@H](C)CO)C(=O)Cc2cc(NC(=O)Nc3ccc(F)cc3)ccc2O[C@H]1CN(C)S(=O)(=O)c1ccccc1`, which CPE inhibition is on record?
A: Its CPE inhibition is 1.86% (inactive).

Q: With `C[C@H](CO)N1C[C@H](C)[C@@H](CN(C)C(=O)Nc2ccc3c(c2)OCO3)OCCCC[C@H](C)Oc2ccc(NC(=O)Nc3ccc4c(c3)OCO4)cc2C1=O` as the compound, how does the CPE inhibition read?
A: The CPE inhibition was 0.76% (inactive).

Q: With `O=C(C[C@@H]1C=C[C@@H](NC(=O)c2ccccn2)[C@@H](CO)O1)NCc1cc(F)cc(F)c1` as the compound, how does the CPE inhibition read?
A: Its CPE inhibition is -1.09% (inactive).

Q: With `O=C(NC1CCCCC1)C1CCCN(S(=O)(=O)c2ccc(Br)s2)C1` (centres undefined) as the compound, how does the CPE inhibition read?
A: The CPE inhibition was 2.35% (inactive).

Q: With `CC(C)C#Cc1ccc([C@H]2[C@H](CO)N3CCCCN(C(=O)c4ccc(F)cc4)C[C@@H]23)cc1` as the compound, how does the CPE inhibition read?
A: Its CPE inhibition is 10.5% (inactive).

Q: For `C[C@H]1CN([C@@H](C)CO)C(=O)c2cccc(NC(=O)c3ccncc3)c2O[C@@H]1CN(C)C`, which CPE inhibition is on record?
A: Its CPE inhibition is -3.46% (inactive).

Q: With `O=C(NCc1ccccc1)[C@H]1CCCN1C(=O)[C@@H]1CCCN1C(=O)c1ccc(Cl)cc1Cl` as the compound, how does the CPE inhibition read?
A: The CPE inhibition was 40.8% (active).

Q: Which CPE inhibition does the source give for `O=C(Nc1ccccc1)N[C@@H]1CC[C@H](CCNS(=O)(=O)c2ccccc2F)O[C@@H]1CO` here?
A: Its CPE inhibition is -0.044% (inactive).

Q: With `C[C@H](CO)N1C[C@H](C)[C@H](CN(C)C(=O)Nc2ccc(C(F)(F)F)cc2)OCCCC[C@H](C)Oc2ccc(NC(=O)C3CCCCC3)cc2C1=O` as the compound, how does the CPE inhibition read?
A: Its CPE inhibition is 21.9% (active).

Q: For `Cc1noc(C)c1S(=O)(=O)Nc1ccc2c(c1)C(=O)N([C@@H](C)CO)C[C@@H](C)[C@@H](CN(C)C)O2`, which CPE inhibition is on record?
A: The CPE inhibition was 1.2% (inactive).

Q: With `Cc1ccc(-c2ccc(CN3C(C(C)C)C(=O)N(Cc4cn(CCC5OCCO5)nn4)CCS3(=O)=O)cc2)cc1` (centres undefined) as the compound, how does the CPE inhibition read?
A: The CPE inhibition was 6.07% (inactive).

Q: With `C[C@@H]1CN([C@@H](C)CO)C(=O)c2cc(NC(=O)Nc3cccc4ccccc34)ccc2O[C@@H](C)CCCCO[C@@H]1CN(C)S(=O)(=O)c1ccc(Cl)cc1` as the compound, how does the CPE inhibition read?
A: Its CPE inhibition is -12.5% (inactive).

Q: Which CPE inhibition does the source give for `CN(C)C(=O)C[C@@H]1C[C@@H]2c3cc(NC(=O)NC4CCCCC4)ccc3O[C@@H]2[C@H](CO)O1` here?
A: Its CPE inhibition is -9.26% (inactive).

Q: With `C[C@H](CO)N1C[C@H](C)[C@H](CN(C)Cc2ccc(-c3ccccc3)cc2)Oc2ccc(NC(=O)Nc3ccc(F)cc3)cc2CC1=O` as the compound, how does the CPE inhibition read?
A: The CPE inhibition was 33.6% (active).

Q: For `CO[C@H]1CN(C)C(=O)c2cc(NC(=O)c3cnccn3)ccc2OC[C@@H](C)N(CC2CC2)C[C@@H]1C`, which CPE inhibition is on record?
A: The CPE inhibition was 26.7% (active).

Q: For `Cc1cc(C)n2c(NCc3ccccc3)c(CC(C)C)nc2n1`, which CPE inhibition is on record?
A: Its CPE inhibition is -7.45% (inactive).

Q: With `COc1ccc(CNC(=O)COC(=O)CCS(=O)(=O)c2ccc(C)cc2)cc1OC` as the compound, how does the CPE inhibition read?
A: Its CPE inhibition is -2.46% (inactive).

Q: Which CPE inhibition does the source give for `C[C@@H]1CN([C@H](C)CO)C(=O)c2cccc(NS(=O)(=O)c3ccccc3)c2O[C@@H]1CN(C)Cc1ccc(C(=O)O)cc1` here?
A: The CPE inhibition was -6.23% (inactive).

Q: With `CCS(=O)(=O)N1CC2(CN(C(=O)c3ccc(F)cc3)[C@@H](CO)c3c2c2ccc(OC)cc2n3C)C1` as the compound, how does the CPE inhibition read?
A: The CPE inhibition was -7% (inactive).

Q: With `CC=Cc1ccc2n(c1=O)C[C@H]1[C@H](CO)[C@@H](C(=O)N3CCCCC3)N(Cc3ccccn3)[C@@H]21` (mixture of isomers) as the compound, how does the CPE inhibition read?
A: Its CPE inhibition is 14.3% (inactive).

Q: With `O=C(C1CCCCC1)N1CC2(C1)[C@H](c1ccccc1)[C@@H](CO)N2CCC(F)(F)F` as the compound, how does the CPE inhibition read?
A: The CPE inhibition was 34.6% (active).

Q: Which CPE inhibition does the source give for `C[C@H]1CN([C@@H](C)CO)C(=O)c2cc(NC(=O)C3CC3)ccc2O[C@@H]1CN(C)S(=O)(=O)c1cn(C)cn1` here?
A: Its CPE inhibition is -4.92% (inactive).

Q: With `O=C(C1CCCN(S(=O)(=O)c2ccccc2)C1)N1CCN(c2ccc(F)cc2)CC1` (centres undefined) as the compound, how does the CPE inhibition read?
A: The CPE inhibition was -0.979% (inactive).

Q: With `CCNC(=O)Nc1ccc2c(c1)C(=O)N(C)[C@@H]1CC[C@@H](CC(=O)NCCOC)O[C@@H]1CO2` as the compound, how does the CPE inhibition read?
A: The CPE inhibition was -6.67% (inactive).

Q: Which CPE inhibition does the source give for `CCC(CO)Oc1cc(NC(=O)c2cccc(F)c2)c2ncn(C(C)C)c2c1` (centres undefined) here?
A: Its CPE inhibition is -10.5% (inactive).

Q: With `CC(C)CC#Cc1ccc2c(c1)O[C@H](CN(C)C(=O)CC1CC1)[C@@H](C)CN([C@@H](C)CO)S2(=O)=O` as the compound, how does the CPE inhibition read?
A: The CPE inhibition was 0.266% (inactive).

Q: Which CPE inhibition does the source give for `Cc1noc(C)c1NC(=O)Nc1ccc2c(c1)C(=O)N([C@H](C)CO)C[C@@H](C)[C@H](CN(C)S(=O)(=O)c1ccc(Cl)cc1)OCCCC[C@H](C)O2` here?
A: The CPE inhibition was -4.55% (inactive).

Q: With `C[C@@H]1CN([C@@H](C)CO)C(=O)c2cc(NS(C)(=O)=O)ccc2O[C@@H]1CN(C)C(=O)Nc1ccccc1` as the compound, how does the CPE inhibition read?
A: Its CPE inhibition is 4.47% (inactive).

Q: With `Cc1ccc(S(=O)(=O)N2[C@@H](c3cccc(Cl)c3)C(C(=O)O)=CC[C@H]2c2ccc(Cl)c(Cl)c2)cc1` as the compound, how does the CPE inhibition read?
A: Its CPE inhibition is 40% (active).

Q: For `CC(C)CC#Cc1cnc2c(c1)C(=O)N([C@@H](C)CO)C[C@H](C)[C@@H](CN(C)C(=O)c1ccc(F)cc1)O2`, which CPE inhibition is on record?
A: The CPE inhibition was -4.54% (inactive).

Q: With `OC[C@H]1[C@@H](c2ccc(/C=C/c3ccccc3)cc2)[C@H]2CN(Cc3cccnc3)CCCCN21` as the compound, how does the CPE inhibition read?
A: The CPE inhibition was 23.8% (active).

Q: For `COc1ccccc1NC(=O)N[C@H]1CC[C@@H](CC(=O)NCc2ccc(Cl)c(Cl)c2)O[C@H]1CO`, which CPE inhibition is on record?
A: Its CPE inhibition is -2.11% (inactive).

Q: Which CPE inhibition does the source give for `COc1ccc(-c2ccc3c(c2)[C@H]2[C@H](CCN2C(=O)c2ccc4c(c2)OCO4)[C@@H](CO)N3)cc1` here?
A: Its CPE inhibition is -26.6% (inactive).

Q: For `CCOc1ncccc1C(=O)Nc1ccc(S(=O)(=O)Nc2nc(C)cc(C)n2)cc1`, which CPE inhibition is on record?
A: Its CPE inhibition is -5.45% (inactive).

Q: With `COCC#Cc1ccc2c(c1)O[C@H](CN(C)C(=O)CN(C)C)[C@@H](C)CN([C@H](C)CO)S2(=O)=O` as the compound, how does the CPE inhibition read?
A: Its CPE inhibition is -5.36% (inactive).

Q: With `CCc1nc2c(OCCc3cccc(OC)c3)cccn2c1N(C)C(=O)c1ccc(C)cc1` as the compound, how does the CPE inhibition read?
A: Its CPE inhibition is 35.1% (active).

Q: With `CN1CCN(C(=O)C[C@H]2CC[C@H]3[C@@H](COC[C@H](O)CN3CC3CCOCC3)O2)CC1` as the compound, how does the CPE inhibition read?
A: Its CPE inhibition is -5% (inactive).

Q: With `O=C(CN1CCOCC1)N1CCCCN2[C@@H](CO)[C@H](c3ccc(-c4ccccc4)cc3)[C@@H]2C1` as the compound, how does the CPE inhibition read?
A: Its CPE inhibition is -4.15% (inactive).
